Records with an inconclusive call do not appear. Calls of active or inactive are those of the source. Rule for the calls: active = hit-call score of the fitted dose curve at least 0.9, where 1 is the maximum; inconclusive = response in the unintended direction; inactive = score below 0.9.

The nature of the assay: Tanguay_ZF_120hpf_TR_legacy: (Legacy) Oregon State University Tanguay Lab 120 Hour Post-fertilization zebrafish Assay for Touch Response (AID 2283667). As to the method:
Tanguay_ZF_120hpf_legacy is a whole embryo, multiplexed endpoint assay using zebrafish larvae exposed for 120 hours post fertilization on a 96-well plate.Tanguay_ZF_120hpf_TR_legacy is one of one assay component(s) measured or calculated from the Tanguay_ZF_120hpf_legacy assay. It is designed to make measurements of zebrafish development as detected with brightfield microscopy of developing zebrafish embryos.Data from the assay component Tanguay_ZF_120hpf_TR_legacy was analyzed into 1 assay endpoints. This assay endpoint, Tanguay_ZF_120hpf_TR_legacy, was analyzed in the positive analysis fitting direction relative to DMSO as the negative control and baseline of activity. Using a type of morphology reporter, gain-of-signal activity can be used to understand changes in developmentals as they relate to the whole embryo. To generalize the intended target to other relatable targets, this assay endpoint is annotated to the zebrafish development intended target family, where the subfamily is embryonic functional response.
Zebrafish husbandry: Tropical 5D wild-type adult zebrafish were housed in at an approximate density of 1000 per 100 gallon tank at the Sinnhuber Aquatic Research Laboratory, Oregon State University, Corvallis, OR. Each tank was kept at standard laboratory conditions of 28C on a 14-h light/10-h dark photoperiod in fish water consisting of reverse osmosis water supplemented with a commercially available salt (Instant Ocean). Spawning funnels were placed into the tanks the night prior, and embryos were collected and staged. […] Ten microliters of each row of dilution plate 2 was added to 2 exposure plates. The final DMSO concentration used was 0.64% (vol/vol). Thirty-two embryos were also exposed to 5uM trimethyltin chloride (positive control). Plates were sealed to prevent evaporation and foil covered to reduce light exposure and kept in a 28C incubator. Embryos were statically exposed until 120 hpf. At 24 hpf, embryos were assessed for photomotor response using a custom photomotor response analysis tool (PRAT) and for developmental toxicity endpoints (MO24: mortality at 24 hpf, DP: developmental progression, SM: spontaneous movement, and NC: notochord distortion). At 120 hpf, locomotor activity was measured using Viewpoint Zebralab and assessed for 18 endpoints. Zebrafish acquisition and analysis program (ZAAP), a custom program designed to inventory, acquire, and manage zebrafish data, was used to collect developmental endpoints as either present or absent (i.e., binary responses were recorded). If mortality occurred for an embryo (at either 24 or 120 hpf), the non-mortality endpoints were not measured.
For the compound `C#C[C@]1(O)CC[C@H]2[C@@H]3CCC4=CC(=O)CC[C@@H]4[C@H]3CC[C@@]21C`, the result was inactive.

With `OCCC(F)(F)C(F)(F)C(F)(F)C(F)(F)C(F)(F)C(F)(F)F`, the result was inactive.

As for `CN(C)C=O`, the result was inactive.

Consider `O=C(O)c1ccccc1C(c1ccc(O)cc1)c1ccc(O)cc1`, for which the compound was classed as inactive.

Consider `CC(C)CCCCCCOC(=O)CCCCC(=O)OCCCCCCC(C)C`, for which the outcome was inactive.

Turning to `CCCCCCCC(=O)O`, the compound was classed as inactive.

The AC50 is the midpoint of the concentration-response curve, whichever way the signal moves. Regarding `CCc1nn(C2CCCCC2)c2cc(C3(C#N)CCC(C(=O)O)CC3)ccc12` (stereo not given), the half-maximal activity concentration (AC50) is 2.48 µM (active).

Consider `CN1CCC[C@H]1c1cccnc1`, for which the compound was classed as inactive.

In the case of `CCCCCCCCCCCCCCCS(=O)(=O)Oc1ccccc1`, the result was inactive.

For the compound `COc1ccc([N+](=O)[O-])cc1N`, the outcome was inactive.

As to `Cc1cc(C)c(O)c(C)c1`, the call was inactive.

On to `O=c1c(-c2ccc(O)cc2)coc2cc(O)ccc12`, for which the result was inactive.

For the compound `Cc1cc(CCN2CCN(c3nsc4ccccc34)CC2)cc2c1NC(=O)CC2(C)C`, the half-maximal activity concentration (AC50) was 6.3 µM (active).

`Cc1oc(-c2ccccc2)nc1CCOc1ccc(C[C@H](Nc2ccccc2C(=O)c2ccccc2)C(=O)O)cc1`: the outcome was inactive.

In the case of `CC(C)(C)c1ccc(O)c(C(C)(C)C)c1`, the result was inactive.

`CC[C@H](c1ccc(O)cc1)[C@@H](CC)c1ccc(O)cc1`: the call was inactive.

For `c1ccc2c(c1)ccc1ccccc12`, the result was inactive.

For `Nc1cccc2c(N)cccc12`, the compound was classed as inactive.

With `CC(O)CO` (stereo not given), the compound was called inactive.

As to `O=C(OCCOCCOC(=O)c1ccccc1)c1ccccc1`, the compound was classed as inactive.

Consider `CCCOC(=O)c1ccc(O)cc1`, for which the AC50 was 41.5 µM (active).

For `c1ccc2c(c1)Cc1ccccc1-2`, the compound was called inactive.

Take `OC1CCC(C2CCCCC2)CC1` (stereo not given): the compound was called inactive.

Turning to `C=C(C)C(=O)OCCC(F)(F)C(F)(F)C(F)(F)C(F)(F)C(F)(F)C(F)(F)F`, the compound was called inactive.

As for `CC(C)(C)c1cc(C(C)(C)C)c(O)c(C(C)(C)C)c1`, the compound was called inactive.

For `C[C@@H]1C[C@H]2[C@@H]3CCC4=CC(=O)C=C[C@]4(C)[C@@]3(F)[C@@H](O)C[C@]2(C)[C@@]1(O)C(=O)COP(=O)(O)O`, the call was inactive.

Turning to `CCC(=C(c1ccc(O)cc1)c1ccc(OCCN(C)C)cc1)c1ccccc1`, the call was inactive.

As to `CC(=O)CC(C)(C)O`, the call was inactive.

Consider `COCC(C)O` (stereo not given), for which the result was inactive.

Turning to `CCCCC(CC)COC(=O)CCCCC(=O)OCc1ccccc1` (stereo not given), the compound was called inactive.

On to `CCCCCCC(=O)O`, for which the result was inactive.

For `CCCCCCCCC(=O)O`, the result was inactive.

In the case of `COC(=O)CCCCC(=O)OC`, the result was inactive.

In the case of `OCCC(F)(F)C(F)(F)C(F)(F)C(F)(F)C(F)(F)C(F)(F)C(F)(F)C(F)(F)F`, the compound was called inactive.

As for `CC[C@H](C)[C@@H](C(=O)O)n1sc2ccccc2c1=O`, the compound was classed as inactive.

For `c1ccc2cc3c(ccc4ccccc43)cc2c1`, the call was inactive.

Take `CC#C[C@]1(O)CC[C@H]2[C@@H]3CCC4=CC(=O)CCC4=C3[C@@H](c3ccc(N(C)C)cc3)C[C@@]21C`: the AC50 is 11.7 µM (active).

Turning to `CC(=O)NC1(c2cccc(F)c2)CCN(CC[C@@]2(c3ccc(Cl)c(Cl)c3)CN(c3ccccc3)C(=O)CO2)CC1`, the call was inactive.

`COCC(C)OCC(C)O` (stereo not given): the outcome was inactive.

As for `CCOC(=O)CC(O)(CC(=O)OCC)C(=O)OCC`, the compound was called inactive.

Values taken from PubChem BioAssay (EPA / NIEHS).
